# Some compounds were tested as several samples or in several runs, with calls that do not always agree. The source made the active and inactive calls. Rule for the calls: active = hit-call score of the fitted dose curve at least 0.9, where 1 is the maximum; inactive = score below 0.9.
# Test: CCTE_Shafer_MEA_acute_per_network_burst_spike_number_std: CCTE's Neural Acute Assay for Standard Deviation of Number of Spikes in a Network Burst, Shafer Lab (AID 2284020);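 note: fitted for decrease in spike-number SD versus DMSO so actives lower it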
# Procedure: CCTE_Shafer_MEA_acute assay is conducted using Axion Biosystems 48 well microelectrode array (MEA) plates and Maestro recording system. Each well of the MEA plate contains a grid of 16 microelectrodes embedded in the culture surface. Electrically active cells, such as neurons, can be cultured over the electrodes, and electrical activity in these cells can be recorded extracellularly. The spontaneous firing of neurons is captured from each electrode on a microsecond timescale providing both temporally and spatially precise data. […] The CCTE_Shafer_MEA_acute assay uses primary cultures of rat cortical neurons. As these cultures mature over time, neural networks develop functional activity and form cohesive networks in which electrical activity can be highly coordinated. Baseline 40-minute recordings are made on days post-plating 13 or 15, followed by a secondary 40-minute recording after chemical exposure.CCTE_Shafer_MEA_acute_per_network_burst_spike_number_std is a component of the CCTE_Shafer_MEA_acute assay. It measures the standard deviation of the number of spikes (action potential firings) in a network burst (temporally-clustered group of spikes across multiple electrodes) during a recording in a microelectrode array (MEA) using Axion Biosystems Maestro 768 channel amplifier with the AxIS adaptive spike detector. The recordings before and after chemical treatment are used to calculate a percent change in the standard deviation of the number of spikes in network bursts in each well.Data from the assay component CCTE_Shafer_MEA_acute_burst_spike_number_std was analyzed into 1 assay endpoint. This assay endpoint, CCTE_Shafer_MEA_acute_burst_spike_number_std, was analyzed in the negative analysis fitting direction relative to DMSO as the negative control and baseline of activity. Using a type of functional reporter, gain or loss-of-signal activity can be used to understand electrical activity.
# Spontaneous activity in the cortical cultures was recorded using an Axion Biosystems Maestro 768 channel amplifier and Axion Integrated Studios (AxIS) v1.8 (or later) software. The amplifier recorded from all channels simultaneously (gain = 1200 x; sampling rate = 12.5 kHz/channel): raw signals were filtered with a Butterworth band-pass filter (300-5000 Hz), which filters out slower local field potentials leaving only fast potentials, i.e., "spikes", arising from extracellular currents associated with action potentials (Pine 2006; Wheeler and Nam 2011). On-line spike detection of filtered signals was conducted with the AxIS adaptive spike detector, using a threshold of 8x the root mean squared (rms) noise on each channel. Any electrodes with rms noise levels greater than 5 uV were grounded (e.g., no data were recorded). Once grounded, an electrode was grounded for the duration of the experiment. All recordings were conducted at 37 C. Wells were deemed usable if on the day of the exposure >/= 10 electrodes were active (defined as >/= 5 spikes/min). On DIV 13 or 15, a minimum of three wells from one cortical culture preparation were treated with each compound (0.03-40 uM). Prior to recording baseline activity, each mwMEA plate was placed in the Maestro at 37 C and allowed to sit for 20 min while firing rates stabilized. Baseline activity (40 min) was recorded before the addition of each compound. An additional 40 min of spontaneous activity was recorded in the presence of each compound. Changes in network parameters relative to baseline were assessed following compound treatment.
SMILES,AC50,outcome
CC1(C)[C@@H](C=C(Cl)Cl)[C@@H]1C(=O)O[C@@H](C#N)c1ccc(F)c(Oc2ccccc2)c1,534 nM (active),
CP(=O)(O)CC[C@H](N)C(=O)O,,inactive
CP(=O)(O)CCC(N)C(=O)O (stereo unspecified),,inactive
O=c1c2ccccc2c(=O)c2c1cc(Cl)c1[nH]c3c([nH]c12)c(Cl)cc1c(=O)c2ccccc2c(=O)c13,,inactive
Cc1ccc(OP(=O)(Oc2ccc(C)cc2)Oc2ccc(C)cc2)cc1 (tested in a mixture with another compound),3320 nM (active),
CC1(C)[C@H](C=C(Cl)Cl)[C@@H]1C(=O)O[C@@H](C#N)c1cccc(Oc2ccccc2)c1,682 nM (active),
O=[N+]([O-])O,3 nM (active),inactive
CC1(C)[C@H](C(=O)O[C@H](C#N)c2cccc(Oc3ccccc3)c2)[C@@H]1C=C(Br)Br,642 nM (active),
Oc1ccc(C2(c3ccc(O)cc3)c3ccccc3-c3ccccc32)cc1,23100 nM (active),
[Cd+2].[Cl-].[Cl-],,inactive
c1cc[n+]2c(c1)-c1cccc[n+]1CC2,,inactive
C#CCN(C)[C@H](C)Cc1ccccc1,,inactive
O=C(O)CNCP(=O)(O)O,,inactive
CCCC[N+](CCCC)(CCCC)CCCC,5600 nM (active),
COc1ccc(CO)cc1,,inactive

# — PubChem BioAssay (EPA / NIEHS)
